# Assay results reported in PubChem BioAssay (NCATS).
# Records with an inconclusive call do not appear. Where a call stands in place of a potency, no number is given. Activity calls are given as the source filed them. Calls come from the whole dose curve; as a rule, active = well fitted cell-killing curve with a large enough effect; inconclusive = small, poorly fitted or top-dose-only effect; inactive = flat fitted curve, though single readings scatter.
# Test: Cell Viability - LYMP2-002 (AID 977);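 note: compound exposure lasted 24 h at 37 °C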
# Details: LYMP2-002 lymphoblastoid cell viability, qHTS; series mostly up to 92.2 µM
# Description: NIH Chemical Genomics Center [NCGC]
# NIH Molecular Libraries Screening Centers Network [MLSCN]
# National Institutes of Environmental Health Sciences [NIEHS]
# National Toxicology Program [NTP]
# We have developed a 1536-well cell-based assay for quantitative high throughput screening (qHTS) against a number of cell lines to determine in vitro cytotoxicity of small molecules. This particular assay uses a human lymphoblastoid cell line (LYMP2-002) purchased from Coriell Institute for Medical Research.
# NCGC Assay Protocol Summary:
# The CellTiter-Glo luminescent cell viability assay (Promega) is a homogeneous method to measure the number of viable cells in culture. The end point readout of this assay is based on quantitation of intracellular ATP, an indicator of metabolic activity, using the luciferase reaction. Luciferase catalyzes the oxidation of beetle Luciferin to oxyluciferin and light in the presence of ATP. The luminescent signal is proportional to amount of ATP present.
# Using the CellTiter-Glo luminescent cell viability assay, the amount of cellular ATP was measured in the lymphoblastoid cell line with complete culture medium following compound treatment for 24 hours. The assay was performed in opaque white Kalypsys 1536-well plates. In the screen, tetraoctylammonium bromide was used as positive control. Library compounds were measured for their ability to cause acute toxicity in the cell line, as reflected by a decrease in intracellular ATP levels, in a concentration-dependent manner. […] AC50 values were determined from concentration-response data modeled with the standard Hill equation.
# qHTS protocol for CellTiter Glo lymphoblastoid cellular assay
# [Step] [Parameter] [Value] [Description]
# 1. Reagent; 5 uL; 2500 lymphoblastoid cells/well
# 2. Time; 5 hr; 37 C incubation
# 4. Controls; 23 nL; Tetraoctylammonium bromide 6.4pM to 92 uM
# 5. Time; 24 hr; 37 C incubation
# 6. Reagent; 5 uL; CellTiter Glo reagent
# 7. Time; 30 min; Room Temperature
# 8. Detection; Luminescence; Viewlux plate reader
# Keywords: cell viability, cytotoxicity, lymphoblastoid cell line, luminescence, NTPHTS, NTPHTS_NCGC, NIEHS, DSSTox, MLSMR, MLSCN, NIH Roadmap, qHTS, NCGC
# Potency is the fitted concentration of half-maximal effect.
row,Compound,Potency
1,CCCCCCCC[N+](CCCCCCCC)(CCCCCCCC)CCCCCCCC,7.94 µM (active)
2,O=C(/C=C/c1ccc(O)c(O)c1)OC1C[C@](O)(C(=O)O)C[C@@H](O)[C@H]1O (some centres not stated),inactive
3,CCCCCC/C(C=O)=C\c1ccccc1,inactive
4,CO[C@H]1/C=C/O[C@@]2(C)Oc3c(C)c(O)c4c(O)c(c5c(c4c3C2=O)NC2(CCN(CC(C)C)CC2)N=5)=NC(=O)/C(C)=C\C=C\[C@H](C)[C@H](O)[C@@H](C)[C@@H](O)[C@@H](C)[C@H](OC(C)=O)[C@@H]1C,inactive
5,Cc1cc(O)c(C(C)(C)C)cc1Sc1cc(C(C)(C)C)c(O)cc1C,31.6 µM (active)
6,C=CC(=O)OCCOCCOC(=O)C=C,25.1 µM (active)
7,c1ccc2c(c1)-c1cccc3c1c-2cc1ccccc13,inactive
8,C/C=C1\C(=O)C[C@H]2[C@@H]3CCC4=CC(=O)CC[C@]4(C)[C@H]3CC[C@]12C,inactive
9,CCC(C)Nc1ccc(NC(C)CC)cc1 (configuration not stated),3.98 µM (active)
10,C=C(C)c1ccccc1,inactive
11,O=[N+]([O-])c1cc([N+](=O)[O-])c2ccc(S(=O)(=O)O)cc2c1O,inactive
12,O=C=Nc1ccc(Cc2ccc(N=C=O)cc2)cc1,inactive
13,O=C(OCC(COC(=O)c1ccccc1)(COC(=O)c1ccccc1)COC(=O)c1ccccc1)c1ccccc1,inactive
14,CN1[C@H]2CC(OC(=O)[C@H](CO)c3ccccc3)C[C@H]1[C@H]1O[C@H]12 (some centres not stated),inactive
15,Cc1cccc(O)c1C,inactive
16,O=C1OC(O)C(C(Cl)Cl)=C1Cl (configuration not stated),25.1 µM (active)
17,CC(=O)Nc1ccc(C(=O)CCl)cc1,7.94 µM (active)
18,CNc1ccc(O)cc1,10 µM (active)
19,c1ccc2c(c1)ccc1cc3c(ccc4ccccc43)cc12,inactive
20,O=Cc1ccc(Cl)c(Cl)c1,inactive
21,Nc1ccc2cc3ccccc3cc2c1,inactive
22,CN(C)c1ccc(C2(c3ccc(N(C)C)cc3)OC(=O)c3cc(N(C)C)ccc32)cc1,inactive
